GAA850 FXN act – FXN promoter activators, primary screen, cell-based, luciferase luminescence, HEK293 lucGAA850. HEK293 lucGAA850 FXN promoter luciferase reporter, 24 h; percent of 10 µM SAHA response. activation, % at 6 µM. 360,000 compounds, 0.56% hits;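 active = activation above the average of all compounds screened plus 3 SD, cutoff fixed separately per campaign, cut at about 7.5% in these data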;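 note: 0% = DMSO wells and 100% = 10 µM SAHA wells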
FAS-TE inh – FAS thioesterase domain inhibitors, primary screen, biochemical, fluorescence intensity, uHTS | recombinant FAS-TE, OMFH fluorogenic substrate, fluorescence endpoint | inhibition, % at 15 µM | AID 602261, 2012 | 360,000 compounds, 0.67% hits | Fatty acid synthase (Homo sapiens), P49327;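 active = compounds whose normalised, plate-corrected inhibition of enzyme fluorescence in the single-dose primary screen is 50% or more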;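 note: 0% = DMSO with enzyme and 100% = substrate without enzyme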
SMARCA2 activ – SMARCA2 (BRM) function activators, primary screen, cell-based, luminescence, high throughput; MG213 cells, MMTV-luciferase reporter, dexamethasone, overnight; activation, % at 9.1 µM; 370,000 compounds, 1% hits; in the data active = activation above about 7.8%;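 note: 0% = vehicle wells and 100% = reference activator wells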
proKLK7 act – proKLK7 zymogen activators, primary screen, biochemical, fluorescence intensity; purified proKLK7, EDANS-DABCYL substrate fluorescence; 100% is mature enzyme control, 0% vehicle; activation, % at 7 µM; 370,000 compounds, 0.9% hits; AID 652039, 2013;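 active = activation above the mean of all tested compounds plus 3 SD, computed per campaign excluding outliers beyond control limits, cut at about 13% in these data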
Target sequence (P49862 whole entry, looked up): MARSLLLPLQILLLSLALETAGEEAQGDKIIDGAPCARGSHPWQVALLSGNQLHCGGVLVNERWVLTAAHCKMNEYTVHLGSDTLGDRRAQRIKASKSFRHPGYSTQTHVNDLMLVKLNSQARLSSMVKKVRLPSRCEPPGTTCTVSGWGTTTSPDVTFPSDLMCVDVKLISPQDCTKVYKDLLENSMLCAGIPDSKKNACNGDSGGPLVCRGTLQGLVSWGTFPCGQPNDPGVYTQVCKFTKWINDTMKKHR
FAS-TE conf – FAS thioesterase domain inhibitors, confirmation, biochemical, fluorescence intensity, single concentration | recombinant FAS-TE, OMFH fluorogenic substrate | inhibition, % at 15 µM | AID 624325, 2012 | 2,300 compounds, 45% hits | shares compounds with FAS-TE inh;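 active = compounds inhibiting the enzyme by at least 50% at 15 µM in any one of the replicates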;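 note: 0% = enzyme with DMSO only and 100% = wells lacking enzyme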
An asterisk follows results filed as active. The list is not random: actives were taken first. Their share in the collection is about 2.9%.

Screening Cc1ccc(/C=N\NC(=O)C2CN(S(=O)(=O)c3ccccc3)CCN2S(=O)(=O)c2ccccc2)cc1 (stereo unspecified) returned GAA850 FXN act -4, FAS-TE inh 81*, SMARCA2 activ -3, proKLK7 act 1 and FAS-TE conf 19.
C=CCC[C@H](Cc1ccc(F)cc1)C(=O)OC[C@@H](Cc1c[nH]c2ccccc12)NC(=O)[C@H](CC=C)CC(=O)NCCO was read as GAA850 FXN act -3, FAS-TE inh 11, SMARCA2 activ 1 and proKLK7 act -1.
COC(=O)c1ccc(CNC(=O)/C=C/c2cc([N+](=O)[O-])ccc2OC(F)F)cc1 was read as GAA850 FXN act -1, FAS-TE inh 83*, SMARCA2 activ -2, proKLK7 act 0 and FAS-TE conf 81*.
COC(=O)[C@]12C[C@H](CC(=O)NCc3cccs3)C(=O)N(Cc3cccc4ccccc34)C1=C[C@H](C(C)(C)C)O[C@@H]2C was read as SMARCA2 activ -2 and proKLK7 act 0.
`O=C(COC(=O)c1c[nH]c2ccccc12)Nc1cccc(F)c1` gave GAA850 FXN act 3, FAS-TE inh 6, SMARCA2 activ 6 and proKLK7 act 0.
Cc1ccc(C)c(N2CCN(S(=O)(=O)c3ccc4c(c3)NC(=O)CS4)CC2)c1 was read as GAA850 FXN act -3, FAS-TE inh 19, SMARCA2 activ -5 and proKLK7 act 0.
`CN(C(=O)c1cccc(NC(=O)Cc2ccc([N+](=O)[O-])cc2)c1)C1CCCC1` gave GAA850 FXN act -2, FAS-TE inh 23, SMARCA2 activ -3 and proKLK7 act 0.
Screening CCCCNc1c(-c2ccc(OC)c(Sc3ccc(OC)cc3)c2)nc2cnccn12 returned GAA850 FXN act 1, FAS-TE inh 28, SMARCA2 activ 0 and proKLK7 act -88.
Screening CC(C)CCNC(=O)C1CC(c2cccc([N+](=O)[O-])c2)=NO1 (stereo unspecified) returned GAA850 FXN act 0, FAS-TE inh 53*, SMARCA2 activ -1, proKLK7 act 0 and FAS-TE conf 59*.
For Cc1nn(-c2ccccc2)nc1C(=O)Nc1cccc(C(=O)NC2CC2)c1 the results were GAA850 FXN act -2, FAS-TE inh 8, SMARCA2 activ -1 and proKLK7 act 1.
For Cn1c(=O)n(C)c2cc([N+](=O)[O-])c(N3CCN(S(=O)(=O)c4ccc(C(C)(C)C)cc4)CC3)cc21 the results were GAA850 FXN act -1, FAS-TE inh 73*, SMARCA2 activ -1, proKLK7 act 0 and FAS-TE conf 20.
CCOc1ccc(-n2c(SCC(=O)Nc3ccc4c(c3)OCCO4)nc3c(c2=O)SCC3)cc1 was read as GAA850 FXN act -1, FAS-TE inh 62*, SMARCA2 activ 2, proKLK7 act 1 and FAS-TE conf 25.
For O=C(Nc1ccc2c(c1)OCO2)N1CCOCC1 the results were GAA850 FXN act 1, FAS-TE inh -6, SMARCA2 activ 0 and proKLK7 act 0.
For COc1ccc(CNC(=O)CN(C(=O)Cn2nnc(-c3ccccc3F)n2)c2ccc(C)cc2)cc1 the results were GAA850 FXN act -2, FAS-TE inh -3, SMARCA2 activ 1 and proKLK7 act 0.
For CCc1ccccc1NC(=S)N1CCC(C(=O)c2ccc(F)cc2)CC1 the results were GAA850 FXN act -1, FAS-TE inh 12, SMARCA2 activ -1 and proKLK7 act 1.
`COC(=O)c1cc(C(=O)Nc2nnc(CC(C)(C)C)s2)cc([N+](=O)[O-])c1` gave GAA850 FXN act 2, FAS-TE inh 52*, SMARCA2 activ -2, proKLK7 act 0 and FAS-TE conf 59*.
Screening O=C(Nc1cccc([N+](=O)[O-])c1)NC1CCCCCCC1 returned GAA850 FXN act 6, FAS-TE inh 53*, SMARCA2 activ -1, proKLK7 act 0 and FAS-TE conf 63*.
`Cn1c(=O)n(C)c2cc([N+](=O)[O-])c(N3CCN(C(=O)c4ccc(F)cc4)CC3)cc21` gave GAA850 FXN act -1, FAS-TE inh 3, SMARCA2 activ -4 and proKLK7 act 0.
O=C1CC(N2CCCN(C3CC(=O)N(c4ccc(F)cc4)C3=O)CC2)C(=O)N1c1ccc(F)cc1 (stereo unspecified) was read as GAA850 FXN act 1, FAS-TE inh -4, SMARCA2 activ 1 and proKLK7 act -1.
`CCOC(=O)c1nc(C)sc1-c1ccnn1S(=O)(=O)c1ccccc1C(F)(F)F` gave GAA850 FXN act 2, FAS-TE inh 22, SMARCA2 activ -1 and proKLK7 act 0.
CC(=O)N1N=C(c2ccc(Br)cc2)CC1c1cccc([N+](=O)[O-])c1 (stereo unspecified) was read as GAA850 FXN act 1, FAS-TE inh 62*, SMARCA2 activ -3, proKLK7 act 0 and FAS-TE conf 49*.
`O=C(NC(Nc1ncc(S(=O)(=O)c2ccc([N+](=O)[O-])cc2)s1)(C(F)(F)F)C(F)(F)F)c1ccc(Cl)cc1` gave GAA850 FXN act 2, FAS-TE inh 61*, SMARCA2 activ -10, proKLK7 act 0 and FAS-TE conf 44*.
Screening COc1ccccc1N(C(=O)c1cncc(Br)c1)c1nc(-c2ccc(C)cc2)cs1 returned GAA850 FXN act 0, FAS-TE inh 56*, SMARCA2 activ 0, proKLK7 act 0 and FAS-TE conf 9.
For Cc1cnc(CNC(=O)c2ccc3oc(Cc4ccccc4)nc3c2)[nH]1 the results were GAA850 FXN act 2, FAS-TE inh -5, SMARCA2 activ -1 and proKLK7 act 0.
COc1ccc(OC(C)C(=O)Nc2cccc(OC)c2)cc1 (stereo unspecified) was read as GAA850 FXN act -1, FAS-TE inh 3, SMARCA2 activ -2 and proKLK7 act 1.
For O=C(COc1ncnc2ccccc12)Nc1cc([N+](=O)[O-])ccc1Cl the results were GAA850 FXN act 0, FAS-TE inh 51*, SMARCA2 activ -4, proKLK7 act 0 and FAS-TE conf 3.
`O=C(Nc1ccccc1)C(Cl)C(=O)c1ccccc1` (stereo unspecified) gave GAA850 FXN act 3, FAS-TE inh 51*, SMARCA2 activ 5, proKLK7 act 1 and FAS-TE conf 40.
Screening CCOC(=O)c1sc(NC(=O)c2ccc(S(=O)(=O)N3CCCCC3)cc2)nc1-c1ccccc1 returned GAA850 FXN act 2, FAS-TE inh 65*, SMARCA2 activ -1, proKLK7 act 0 and FAS-TE conf 12.
For O=[N+]([O-])c1ccccc1NCCNc1ncc(C(F)(F)F)cc1Cl the results were GAA850 FXN act 2, FAS-TE inh 19, SMARCA2 activ 4 and proKLK7 act 0.

Screens from PubChem BioAssay.
